Entries with a potency or affinity are not part of this list. Activity calls are given as the source filed them. No rule for the calls is given here.

The experiment is described as follows: host cell cytotoxicity of antiviral hits, dose response, cytotoxicity control for West Nile virus antiviral project, secondary assay (AID 1650). The note with it: Mammalian host cell viability, cytotoxicity counter-screen; series mostly up to 10 µM.
Turning to `O=C(CCN1C(=O)/C(=C/c2ccc(F)cc2)SC1=S)NCCc1ccc(O)cc1`, the compound was called inactive.

As for `CCOC(=O)c1c(NC(=O)CN(C)C2CCN(C)CC2)sc(C(=O)Nc2ccccc2)c1C`, the call was inactive.

As to `CCN(CC)CCNc1ncnc2c1sc1nc(N3CCCC3)c3c(c12)CC(C)(C)OC3`, the compound was called inactive.

In the case of `Cc1ccc(OCC(=O)c2cc(C)c(C)cc2C)c([N+](=O)[O-])n1`, the compound was called inactive.

`CN1CCN(C(=O)CCN2C(=O)/C(=C/c3ccccc3Cl)SC2=S)CC1`: the call was inactive.

Consider `CCCCN(CC)CCNC(=S)Nc1ccc2nc(N3CCN(C)CC3)cc(C)c2c1`, for which the compound was classed as inactive.

As for `CCCCOC(=O)Cn1c2ccc(OC)cc2c2nc3ccccc3nc21`, the outcome was inactive.

In the case of `O=C(O)C1CCCN1C(=O)c1cncc(Br)c1` (configuration not stated), the outcome was inactive.

Turning to `CCc1ccc(NC(=O)CSc2nc3ccccc3c(=O)n2CCCC(=O)NCCCN2CCOCC2)cc1`, the outcome was inactive.

For the compound `CC1(C)CC(NC(=O)COc2cc3oc(=O)c4c(c3cc2Cl)CCC4)CC(C)(C)N1`, the compound was classed as inactive.

Regarding `CN1CCCC(n2nc(Cc3ccc(Cl)cc3)c3ccccc3c2=O)CC1` (configuration not stated), the call was inactive.

`CCCCCCOC(=O)C(C#N)c1nc2ccccc2nc1N1CCN(C)CC1` (configuration not stated): the compound was classed as inactive.

On to `CC(C)Cc1nc2oc3c(NCCCN4CCOCC4)ncnc3c2c2c1CCC2`, for which the call was inactive.

As to `O=C(COc1ccc(Cl)cc1)NCCSCc1cccc(Cl)c1`, the outcome was inactive.

As to `Cc1ccc(S(=O)(=O)N2CCCC2C(=O)Oc2ccccc2)cc1` (configuration not stated), the compound was classed as inactive.

Consider `CCN(CC)CCn1c(=N)n(CC(=O)c2ccc(Br)s2)c2ccccc21`, for which the call was inactive.

With `COCCN1CCCC(CNCc2cn(C)nc2-c2ccc(Oc3ccccc3)cc2)C1` (configuration not stated), the call was inactive.

These data come from PubChem BioAssay AID1650 (Southern Research Specialized Biocontainment Screening …, 2009).
